High-throughput results (PubChem BioAssay)
rCAG RNA binder: binds r(CAG) RNA repeats; r(CAG) RNA repeat, TO-PRO-1 dye displacement fluorescence; inhibition, % at 3 µM; 1.3% of 370,000 active; AID 651821;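 active = inhibition above the plate cutoff, the mean of all test compounds on that plate plus 3 SD, cut at about 35% in these data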;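 also: 0% = DMSO alone and 100% = 100 µM mitoxantrone as full dye displacement; higher means more dye released from RNA so lower well fluorescence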
ABHD5-PLIN5 inh: blocks binding of human ABHD5 to perilipin-5; Split G. princeps luciferase complementation, luminescence, 4 h; Q00G26+Q8WTS1; inhibition, % at 4 µM; 0.78% of 360,000 active;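 active = inhibition above the mean inhibition across every tested compound plus 3 SD, cut at about 22% in these data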;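 also: 0% = DMSO only wells and the 100% control is not disclosed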
LEDGF integ inh: blocks HIV-1 LEDGF/p75-dependent DNA integration; 0.64% of 370,000 active; TR-FRET IN-LEDGF/p75 DNA integration, Eu/Cy5; inhibition, % at 3.7 µM; AID 743269;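 active = inhibition above the screen-wide mean plus 3 SD, cut at about 13% in these data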;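 also: signal is the Cy5 over europium emission ratio at 671 and 618 nm; 0% = plate median of compound wells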
UHRF1 binding: blocks human UHRF1 binding to methylated DNA. Q96T88. UHRF1 binding to methylated oligo, TR-FRET. inhibition, % at 4.4 µM. 0.75% of 370,000 active. AID 687016; in the data active = inhibition above about 21%;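 also: UHRF1 SRA domain binding a hemimethylated CpG hairpin DNA probe; 0% = median of test compound wells and 100% = reference inhibitor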
Target sequence (Q96T88 whole entry, looked up, the tested form may be a part): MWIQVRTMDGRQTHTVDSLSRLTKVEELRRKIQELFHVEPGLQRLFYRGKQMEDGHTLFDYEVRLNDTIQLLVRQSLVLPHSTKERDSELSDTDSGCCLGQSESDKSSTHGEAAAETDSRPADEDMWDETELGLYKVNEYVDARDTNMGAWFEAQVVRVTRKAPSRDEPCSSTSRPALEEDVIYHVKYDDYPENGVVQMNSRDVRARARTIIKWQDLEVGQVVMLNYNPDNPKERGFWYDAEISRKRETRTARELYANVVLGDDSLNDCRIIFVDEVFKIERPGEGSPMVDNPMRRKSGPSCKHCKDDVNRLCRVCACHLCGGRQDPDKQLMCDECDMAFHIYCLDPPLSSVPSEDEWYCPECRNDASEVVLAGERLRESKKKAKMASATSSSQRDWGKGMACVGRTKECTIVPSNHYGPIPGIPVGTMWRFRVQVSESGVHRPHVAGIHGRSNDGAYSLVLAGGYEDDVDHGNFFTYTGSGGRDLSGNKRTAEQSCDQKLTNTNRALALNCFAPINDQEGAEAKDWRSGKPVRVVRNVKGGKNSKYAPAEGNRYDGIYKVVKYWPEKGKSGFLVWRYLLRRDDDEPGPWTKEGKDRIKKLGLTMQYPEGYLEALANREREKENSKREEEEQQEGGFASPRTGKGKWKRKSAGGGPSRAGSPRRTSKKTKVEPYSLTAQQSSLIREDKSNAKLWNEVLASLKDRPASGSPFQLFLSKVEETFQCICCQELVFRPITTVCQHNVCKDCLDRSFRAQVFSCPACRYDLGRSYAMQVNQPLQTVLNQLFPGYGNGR
PRMT1 FP inh: PRMT1 (human) inhibition, primary screen; Q99873; recombinant PRMT1, activity-based probe fluorescence polarization; inhibition, % at 2.79 µM; 1.3% of 370,000 active; AID 652257;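 active = inhibition above about 21% made by adding two undisclosed values, limit read from the data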
MBD2 inh: inhibitors of human MBD2 binding to methylated oligonucleotide; Q9UBB5; TR-FRET; inhibition, % at 4.4 µM; 0.31% of 370,000 active; AID 686964; in the data active = inhibition above about 13%
Starred values were filed as active, the others as inactive; i = inactive; . = no result shown; + = active, no number; ! = not active in a repeat. Sampled rows, rich in hits. Any-hit rate of the full collection: about 4.1%.

SMILES	rCAG RNA binder	ABHD5-PLIN5 inh	LEDGF integ inh	UHRF1 binding	PRMT1 FP inh	MBD2 inh
CC12COC3(P(=O)(c4ccccc4)c4ccccc4)CC1CCC23CP(=O)(c1ccccc1)c1ccccc1 (configuration not stated)	0.5	0.8	-1.5	22.0*	3.6	11.2
Cc1ccc(-n2c(C)cc(/C=C3\SC(=O)NC3=O)c2C)cc1	12.0	-7.0	-3.3	3.4	0.4	1.4
CN1CCC(CO)(Cc2ccccc2)CC1	-0.2	-0.5	1.3	22.0*	-2.2	0.8
Cc1cccc(S(=O)(=O)Nc2nc3ccccc3nc2NCC2CCCO2)c1 (configuration not stated)	21.3	12.0	-6.9	3.1	-1.6	3.3
CN(Cc1ccccc1)C(=O)c1cccc(NC(=O)Cc2cccc(NC(=O)C3CCN(C(=O)CCc4ccccc4)CC3)c2)c1	9.3	.	-1.5	-1.5	-0.2	2.9
O=[N+]([O-])c1ccc(COc2ccccc2CO)cc1	1.6	.	4.9	-2.7	-9.4	-2.0
O=C(COc1ccc2c3c(c(=O)oc2c1)CCCC3)N[C@@H](Cc1ccccc1)C(=O)O	25.6	4.3	0.5	-0.3	1.0	-3.8
CC(Oc1ccc(S(=O)(=O)N2CCCC2)cc1[N+](=O)[O-])C(=O)N(C)c1ccccc1 (configuration not stated)	-4.9	-4.4	-5.2	0.8	3.2	1.2
O=[N+]([O-])c1cccc(C2=Nn3c(nnc3-c3ccccc3)SC2)c1	3.9	.	-0.6	-1.5	-2.3	1.7
O=C(Nc1nnc(CSCc2ccccc2F)s1)c1cccc([N+](=O)[O-])c1	45.6*	10.2	-3.9	-3.9	-1.3	-0.3
COc1ccc(/C(O)=C2/C(=O)C(=O)N(Cc3ccco3)C2c2cccs2)cc1 (configuration not stated)	11.1	19.7	6.8	-4.8	24.2*	-8.4
CC(C)C(=O)N(c1ccc2oc(=O)sc2c1)S(=O)(=O)c1ccccc1	12.2	7.8	-1.9	2.6	48.0*	3.2
CCCOc1c(OC)cccc1C1CC(=O)Nc2cc(OC)c(OC)c(OC)c21 (configuration not stated)	-8.9	6.3	0.3	-1.1	-1.1	-0.1
Cc1cc(N2CCNC[C@H]2C)ccc1N1CCN(Cc2ccccc2)[C@H](C)C1	5.9	.	-1.5	1.0	-2.2	1.2
CCOC(=O)c1c(C)oc2c1c(C=NCc1ccccn1)c(O)c1ccccc12	18.0	-18.9	16.5*	7.4	21.4*	-6.3
CC1=C(C#N)C(=O)NC(=O)/C1=C/c1ccc(-c2ccc(S(N)(=O)=O)cc2)o1	4.6	-0.4	1.4	0.6	12.8	20.5*
CCOC(=O)C1=C(Cc2ccc(F)cc2)C(=O)c2ccccc2C1=O	10.5	46.9*	9.4	-4.9	78.6*	-6.1
CCS(=O)(=O)c1ccc2oc(SCC(=O)NCCc3ccc(OC)cc3)nc2c1	6.4	-7.6	-5.1	29.2*	7.6	0.3
CC(C)CCn1nnnc1C(c1ccc(F)cc1)N1CCC(C(N)=O)CC1 (configuration not stated)	-4.9	4.9	3.3	21.7*	1.1	7.2
CC1CCCCC1N(C)C1CCN(C(=O)CNC(=O)/C=C/c2cccc(Cl)c2)CC1 (configuration not stated)	-2.0	5.8	-4.4	-0.6	22.2*	3.9
CC(=O)c1cc(O)c2ccccc2c1O	32.7	-24.4	1.3	-6.9	45.0*	-6.4
CCOc1ccccc1/C=C(\C(=O)O)c1ccc(S(=O)(=O)N2CCCCC2)s1	45.2*	-4.7	5.2	2.6	-1.3	-1.8
CCCCn1c(=O)[nH]c2nc3cc(NC(C)=O)ccc3nc2c1=O	-9.2	-4.2	-3.1	44.7*	8.0	-0.9
CC(C)C(N)c1csc(NC(=O)Nc2ccccc2C(C)(C)C)n1 (configuration not stated)	13.6	0.3	6.0	1.8	-3.5	-1.7
CCc1nc(N)c(C#N)c(-c2ccc(O)c(OC)c2)c1C	-4.2	1.6	0.5	1.1	0.6	6.0
Cc1cc(C)c(C)c(S(=O)(=O)N2CCN(C(=O)c3ccccc3OCc3c(C)noc3C)CC2)c1C	-1.9	8.8	4.9	28.3*	-0.1	-6.8
COC(=O)c1ccc(/C=C/c2c(-c3ccsc3)sc3ccccc23)cc1	12.9	-8.7	2.1	23.2*	0.7	-1.4
COc1ccc2cc3[n+](cc2c1OC)CCc1cc2c(cc1-3)OCO2	8.8	5.2	-0.2	23.4*!	0.6	-15.3
